± gives the standard deviation of the averaged measurements. Of roughly 5,400 targets only a part is listed; those with the largest changes were picked by preference.

This experiment deals with T1, FARSB (UniProt Q9NSD9).
T1 sequence (whole entry): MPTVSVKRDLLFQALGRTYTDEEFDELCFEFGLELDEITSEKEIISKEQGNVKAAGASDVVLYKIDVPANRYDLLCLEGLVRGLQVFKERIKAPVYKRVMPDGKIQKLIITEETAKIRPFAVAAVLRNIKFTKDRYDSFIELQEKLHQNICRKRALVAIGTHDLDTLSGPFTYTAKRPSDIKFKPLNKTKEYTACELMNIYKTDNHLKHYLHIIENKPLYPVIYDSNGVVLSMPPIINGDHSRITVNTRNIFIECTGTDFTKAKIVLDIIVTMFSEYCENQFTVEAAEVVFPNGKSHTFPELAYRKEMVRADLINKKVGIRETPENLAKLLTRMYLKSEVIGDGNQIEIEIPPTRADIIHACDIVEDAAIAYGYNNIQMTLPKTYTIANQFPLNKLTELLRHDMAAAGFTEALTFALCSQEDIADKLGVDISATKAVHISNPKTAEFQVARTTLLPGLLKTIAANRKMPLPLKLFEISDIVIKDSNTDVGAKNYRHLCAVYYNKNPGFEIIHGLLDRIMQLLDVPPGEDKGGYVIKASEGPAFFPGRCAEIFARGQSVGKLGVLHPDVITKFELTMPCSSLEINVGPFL
The experiment is described as follows: NP40-soluble protein abundance relative to vehicle (solubility fold change) (ratio); higher = more soluble protein in presence of GTP. The protocol: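 Solubility proteome profiling in Jurkat crude lysate. Lysate was treated with Mg-GTP (0.1-10 mM) for 10 min at room temperature and 3 min at 37 °C, then solubilised with 0.8% NP40 and benzonase, followed by ultracentrifugation. Proteins were quantified by TMT10 LC-MS/MS; the value is the NP40-soluble abundance relative to the NP40-processed vehicle, from 3 independent experiments.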

`Nc1nc2c(ncn2[C@@H]2O[C@H](COP(=O)(O)OP(=O)(O)OP(=O)(O)O)[C@@H](O)[C@H]2O)c(=O)[nH]1` [guanosine triphosphate]: the NP40-soluble protein abundance (concentration: 0.1mM) came out at 1.05 ± 0.043; the NP40-soluble protein abundance (concentration: 0.5mM) amounted to 1.06 ± 0.074; the NP40-soluble protein abundance (concentration: 1mM) was determined as 0.933 ± 0.035; the NP40-soluble protein abundance (concentration: 2mM) amounted to 0.944 ± 0.091; the NP40-soluble protein abundance (concentration: 4mM) came out at 0.954 ± 0.064; the NP40-soluble protein abundance (concentration: 6mM) was 0.925 ± 0.059. Besides, the NP40-soluble protein abundance (concentration: 8mM) was found to be 0.875 ± 0.012 and the NP40-soluble protein abundance (concentration: 10mM) came to 0.844 ± 0.057.

The values above are taken from the supplement of paper PMC6411743.
